Assay results as given in PubChem BioAssay AID1159580 (chemical genetic matrix, 2015).
Among all 5,500 compounds or so, about 2,000 (36%) were called active. Another 18% or so got no clear call; they are omitted. Rule as the data show it: active = normalized growth mostly below about 0.91 (no sharp cut-off); inconclusive = no clear call, values can overlap the other calls; inactive = mostly above about 0.92. Some of the results follow.

Experiment: chemical genetic growth profiling, strain panel (AID 1159580);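 also: tested at 20 µM; growth read once vehicle control cultures reached saturation at 30 °C; 1 = growth at the plate median or of vehicle wells; lower values mean less growth of the strain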
Conditions: S. cerevisiae deletion strains, growth OD

Measured: normalized growth

CC(=O)OC1CCC2(O)CC1(C)CCC1C2CC1(C)C (stereo not given)
inactive: locus YAL021C, strain ccr4, active compounds read low 1 | locus YAL026C, strain drs2, active compounds read low 1.05 | locus YAL030W, strain snc1, active compounds read low 1.02 | locus YBL061C, strain skt5, active compounds read low 1.02 | locus YBR009C, strain hhf1, active compounds read low 1.03 | locus YBR021W, strain FUR4, active compounds read low 1 | locus YBR023C, strain chs3, active compounds read low 1.02 | locus YBR171W, strain sec66, active compounds read low 1.03 | locus YBR229C, strain ROT2, active compounds read low 0.949 | locus YBR231C, strain swc5, active compounds read low 1.05 | locus YBR279W, strain paf1, active compounds read low 1.01 | locus YCL011C, strain gbp2, active compounds read low 1.03 | locus YCL016C, strain dcc1, active compounds read low 1.02 | locus YCL029C, strain bik1, active compounds read low 0.974 | locus YCL061C, strain MRC1, active compounds read low 1.02 | locus YCL069W, strain vba3, active compounds read low 1.03 | locus YCR088W, strain abp1, active compounds read low 1.02 | locus YDL005C, strain med2, active compounds read low 1.02 | locus YDL035C, strain GPR1, active compounds read low 0.958 | locus YDL040C, strain nat1, active compounds read low 1.02 | locus YDL074C, strain BRE1, active compounds read low 0.989 | locus YDL101C, strain DUN1, active compounds read low 0.992 | locus YDL185W, strain tfp1, active compounds read low 0.968 | locus YDL192W, strain arf1, active compounds read low 0.981 | locus YDR001C, strain nth1, active compounds read low 1.02 | locus YDR069C, strain doa4, active compounds read low 1.03 | locus YDR101C, strain arx1, active compounds read low 0.973 | locus YDR137W, strain rgp1, active compounds read low 0.988 | locus YDR159W, strain sac3, active compounds read low 1.06 | locus YDR162C, strain NBP2, active compounds read low 0.938 | locus YDR195W, strain ref2 1.01 | locus YDR297W, strain sur2, active compounds read low 1.01 | locus YDR318W, strain mcm21, active compounds read low 0.977 | locus YDR334W, strain swr1, active compounds read low 1.03 | locus YDR335W, strain msn5, active compounds read low 1.04 | locus YDR388W, active compounds read low 0.965 | locus YDR392W, strain spt3, active compounds read low 0.955 | locus YDR502C, strain sam2, active compounds read low 1.02 | locus YEL003W, strain gim4, active compounds read low 1.04 | locus YEL037C, strain rad23, active compounds read low 1.02 | locus YEL061C, strain CIN8 (second series), active compounds read low 1.03 | locus YER015W, strain faa2, active compounds read low 1.02 | locus YER016W, strain bim1, active compounds read low 1.03 | locus YER110C, active compounds read low 0.973 | locus YER111C, strain swi4, active compounds read low 1.02 | locus YER155C, strain BEM2 (second series), active compounds read low 1.05 | locus YER155C, strain BEM2, active compounds read low 0.982 | locus YER167W, strain BCK2, active compounds read low 0.975 | locus YFR010W, strain ubp6, active compounds read low 1.04 | locus YGL078C, strain dbp3, active compounds read low 1.02 | locus YGL086W, strain mad1, active compounds read low 0.996 | locus YGL167C, strain pmr1, active compounds read low 1.02 | locus YGL173C, strain kem1, active compounds read low 1.04 | locus YGL227W, strain vid30, active compounds read low 1.03 | locus YGL240W, strain doc1, active compounds read low 1.03 | locus YGL248W, strain PDE1, active compounds read low 1.01 | locus YGL253W, strain hxk2, active compounds read low 1.07 | locus YGR135W, strain pre9, active compounds read low 1.07 | locus YGR229C, strain SMI1, active compounds read low 0.914 | locus YGR252W, strain gcn5, active compounds read low 1.05 | locus YHR013C, strain ard1, active compounds read low 1.03 | locus YHR027C, strain rpn1, active compounds read low 1.02 | locus YHR079C, strain IRE1 (second series), active compounds read low 0.982 | locus YHR094C, strain hxt1, active compounds read low 0.976 | locus YHR129C, strain ARP1, active compounds read low 0.988 | locus YHR142W, strain chs7, active compounds read low 1.03 | locus YHR200W, strain rpn10, active compounds read low 0.999 | locus YIL066C, strain RNR3, active compounds read low 0.961 | locus YIL073C, strain SPO22, active compounds read low 1.03 | locus YIL125W, strain kgd1, active compounds read low 0.986 | locus YIR030C, strain dcg1, active compounds read low 0.972 | locus YJL092W, strain hpr5, active compounds read low 1.03 | locus YJL095W, strain BCK1 (second series), active compounds read low 1.04 | locus YJL095W, strain BCK1, active compounds read low 1.02 | locus YJL115W, strain asf1, active compounds read low 1.01 | locus YJL129C, strain trk1, active compounds read low 1.01 | locus YJL134W, strain LCB3, active compounds read low 0.974 | locus YJL154C, strain vps35, active compounds read low 1.03 | locus YJL164C, strain tpk1, active compounds read low 1 | locus YJL166W, strain qcr8, active compounds read low 1.03 | locus YJL168C, strain set2, active compounds read low 0.991 | locus YJL187C, strain SWE1 (second series), active compounds read low 1.01 | locus YJL187C, strain SWE1, active compounds read low 1.03 | locus YKL009W, strain mrt4, active compounds read low 0.976 | locus YKL068W, active compounds read low 0.984 | locus YKL085W, strain MDH1 (second series), active compounds read low 0.979 | locus YKL085W, strain MDH1, active compounds read low 0.979 | locus YKL160W, strain elf1, active compounds read low 1.01 | locus YKL190W, strain CNB1, active compounds read low 0.981 | locus YKR001C, strain vps1, active compounds read low 0.977 | locus YKR026C, strain gcn3, active compounds read low 1.03 | locus YKR091W, strain srl3, active compounds read low 1.02 | locus YLL001W, strain dnm1, active compounds read low 1 | locus YLL026W, active compounds read low 1.01 | locus YLL041C, strain sdh2, active compounds read low 1.02 | locus YLR027C, strain aat2, active compounds read low 1.05 | locus YLR039C, strain RIC1, active compounds read low 0.945 | locus YLR058C, strain SHM2, active compounds read low 0.978 | locus YLR102C, strain apc9, active compounds read low 0.996 | locus YLR221C, strain rsa3, active compounds read low 1.05 | locus YLR258W, strain gsy2, active compounds read low 1.04 | locus YLR262C, strain YPT6 (second series), active compounds read low 1.03 | locus YLR268W, strain sec22, active compounds read low 0.943 | locus YLR320W, strain mms22, active compounds read low 1.05 | locus YLR330W, strain CHS5, active compounds read low 0.987 | locus YLR342W, strain FKS1 (second series), active compounds read low 0.97 | locus YLR342W, strain FKS1, active compounds read low 1.02 | locus YLR357W, strain rsc2, active compounds read low 1.03 | locus YLR370C, strain arc18, active compounds read low 1.02 | locus YLR371W, strain rom2, active compounds read low 1.02 | locus YLR384C, strain iki3, active compounds read low 1.01 | locus YLR418C, strain cdc73, active compounds read low 1.04 | locus YML016C, strain PPZ1, active compounds read low 0.974 | locus YML032C, strain rad52, active compounds read low 0.985 | locus YML120C, strain ndi1, active compounds read low 0.999 | locus YML124C, strain tub3, active compounds read low 0.982 | locus YMR058W, strain fet3, active compounds read low 1.04 | locus YMR078C, strain ctf18, active compounds read low 0.997 | locus YMR125W, strain sto1, active compounds read low 0.998 | locus YMR129W, active compounds read low 1.02 | locus YMR205C, strain PFK2, active compounds read low 1.04 | locus YMR223W, strain ubp8, active compounds read low 1.02 | locus YMR231W, strain pep5, active compounds read low 1.02 | locus YMR263W, strain SAP30, active compounds read low 0.984 | locus YMR307W, strain GAS1, active compounds read low 0.926 | locus YNL067W, strain RPL9B, active compounds read low 1.01 | locus YNL071W, strain lat1, active compounds read low 1.03 | locus YNL209W, strain ssb2, active compounds read low 1.01 | locus YNL233W, strain BNI4, active compounds read low 1.05 | locus YNL248C, strain rpa49, active compounds read low 1.03 | locus YNL250W, strain rad50, active compounds read low 0.956 | locus YNL271C, strain bni1, active compounds read low 0.991 | locus YNL298W, strain CLA4, active compounds read low 0.967 | locus YNL307C, strain MCK1, active compounds read low 1.01 | locus YNL322C, strain KRE1 (second series), active compounds read low 1.01 | locus YNR049C, strain mso1, active compounds read low 1.05 | locus YNR052C, strain pop2, active compounds read low 1.04 | locus YOL006C, strain TOP1, active compounds read low 0.973 | locus YOL012C, strain htz1 0.722 | locus YOL147C, strain pex11, active compounds read low 0.985 | locus YOR001W, strain rrp6, active compounds read low 1.06 | locus YOR061W, strain CKA2, active compounds read low 0.957 | locus YOR069W, strain VPS5, active compounds read low 0.983 | locus YOR070C, strain gyp1, active compounds read low 1.03 | locus YOR080W, strain dia2, active compounds read low 1.02 | locus YOR083W, strain WHI5, active compounds read low 1.06 | locus YOR106W, strain vam3, active compounds read low 1.02 | locus YOR136W, strain idh2, active compounds read low 0.992 | locus YOR144C, strain elg1, active compounds read low 0.988 | locus YOR184W, strain ser1, active compounds read low 0.909 | locus YOR265W, strain rbl2, active compounds read low 1.02 | locus YOR270C, strain vph1, active compounds read low 1.13 | locus YOR290C, strain snf2, active compounds read low 1.03 | locus YOR316C, strain cot1, active compounds read low 0.992 | locus YPL051W, strain arl3, active compounds read low 1.01 | locus YPL055C, strain LGE1, active compounds read low 0.932 | locus YPL078C, strain atp4, active compounds read low 1 | locus YPL106C, strain sse1, active compounds read low 0.991 | locus YPL240C, strain hsp82, active compounds read low 1.02 | locus YPL241C, strain CIN2, active compounds read low 0.997 | locus YPR119W, strain clb2, active compounds read low 0.989 | locus YPR141C, strain kar3, active compounds read low 0.977 | locus YPR163C, strain tif3, active compounds read low 0.989 | locus YPR167C, strain met16, active compounds read low 0.993 | strain wtn01, active compounds read low 0.958
